# The supplement of paper PMC6897291
# Assays:
# RIVA [1] = assay: growth inhibition by drug alone (1 - RLU/untreated control) (fraction); higher = stronger inhibition; conditions: 177Lu-lilotomab satetraxetan 0 ug/ml
# Outline: (§1)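 Plates pre-printed with the Selleck Cambridge Cancer Compound library at 10/100 nM (RIVA) or 10/1,000 nM (U-2932) received 3,000 cells/well. These cells had been washed after 18 h untreated or with a radiolabelled anti-CD37 antibody conjugate (~600 MBq/mg; 0.5 µg/ml RIVA, 1 µg/ml U-2932). Growth inhibition was obtained from RealTime-Glo luminescence in relation to untreated no-drug wells. Each daily read from day 3, taken after 1 h at 37°C, was converted as 1 − RLU/mean of 48 such wells per plate.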
# U-2932 [2] = assay: growth inhibition by drug plus 177Lu-lilotomab satetraxetan (1 - RLU/untreated control) (fraction); higher = stronger inhibition; conditions: 177Lu-lilotomab satetraxetan 1 ug/ml
# Outline: as §1
# RIVA [3] = assay: as above; conditions: 177Lu-lilotomab satetraxetan 0.5 ug/ml
# Outline: as §1
# U-2932 [4] = assay: growth inhibition by drug alone (1 - RLU/untreated control) (fraction); higher = stronger inhibition; conditions: 177Lu-lilotomab satetraxetan 0 ug/ml
# Outline: as §1
Compound,"growth inhibition by drug alone (RIVA [1]; 10 nM, time (day): 3)","growth inhibition by drug alone (RIVA [1]; 10 nM, time (day): 4)","growth inhibition by drug alone (RIVA [1]; 10 nM, time (day): 5)","growth inhibition by drug alone (RIVA [1]; 10 nM, time (day): 6)","growth inhibition by drug alone (RIVA [1]; 100 nM, time (day): 3)","growth inhibition by drug alone (RIVA [1]; 100 nM, time (day): 4)","growth inhibition by drug alone (RIVA [1]; 100 nM, time (day): 5)","growth inhibition by drug alone (RIVA [1]; 100 nM, time (day): 6)","growth inhibition by drug plus 177Lu-lilotomab satetraxetan (U-2932 [2]; 10 nM, time (day): 3)","growth inhibition by drug plus 177Lu-lilotomab satetraxetan (U-2932 [2]; 10 nM, time (day): 4)","growth inhibition by drug plus 177Lu-lilotomab satetraxetan (U-2932 [2]; 10 nM, time (day): 5)","growth inhibition by drug plus 177Lu-lilotomab satetraxetan (U-2932 [2]; 10 nM, time (day): 6)","growth inhibition by drug plus 177Lu-lilotomab satetraxetan (U-2932 [2]; 1000 nM, time (day): 3)","growth inhibition by drug plus 177Lu-lilotomab satetraxetan (U-2932 [2]; 1000 nM, time (day): 4)","growth inhibition by drug plus 177Lu-lilotomab satetraxetan (U-2932 [2]; 1000 nM, time (day): 5)","growth inhibition by drug plus 177Lu-lilotomab satetraxetan (U-2932 [2]; 1000 nM, time (day): 6)","growth inhibition by drug plus 177Lu-lilotomab satetraxetan (RIVA [3]; 10 nM, time (day): 3)","growth inhibition by drug plus 177Lu-lilotomab satetraxetan (RIVA [3]; 10 nM, time (day): 4)","growth inhibition by drug plus 177Lu-lilotomab satetraxetan (RIVA [3]; 10 nM, time (day): 5)","growth inhibition by drug plus 177Lu-lilotomab satetraxetan (RIVA [3]; 10 nM, time (day): 6)","growth inhibition by drug plus 177Lu-lilotomab satetraxetan (RIVA [3]; 100 nM, time (day): 3)","growth inhibition by drug plus 177Lu-lilotomab satetraxetan (RIVA [3]; 100 nM, time (day): 4)","growth inhibition by drug plus 177Lu-lilotomab satetraxetan (RIVA [3]; 100 nM, time (day): 5)","growth inhibition by drug plus 177Lu-lilotomab satetraxetan (RIVA [3]; 100 nM, time (day): 6)","growth inhibition by drug alone (U-2932 [4]; 10 nM, time (day): 3)","growth inhibition by drug alone (U-2932 [4]; 10 nM, time (day): 4)","growth inhibition by drug alone (U-2932 [4]; 10 nM, time (day): 5)","growth inhibition by drug alone (U-2932 [4]; 10 nM, time (day): 6)","growth inhibition by drug alone (U-2932 [4]; 1000 nM, time (day): 3)","growth inhibition by drug alone (U-2932 [4]; 1000 nM, time (day): 4)","growth inhibition by drug alone (U-2932 [4]; 1000 nM, time (day): 5)","growth inhibition by drug alone (U-2932 [4]; 1000 nM, time (day): 6)"
CN(NC(=O)CC(=O)NN(C)C(=S)c1ccccc1)C(=S)c1ccccc1 [Elesclomol],0.97,0.964,0.963,0.964,0.976,0.976,0.975,0.974,0.854,0.88,0.914,0.935,0.983,0.982,0.984,0.987,0.972,0.968,0.972,0.974,0.987,0.988,0.987,0.988,–,–,–,–,–,–,–,–
COc1cc(Nc2ncc(F)c(Nc3ccc4c(n3)N(COP(=O)(O)O)C(=O)C(C)(C)O4)n2)cc(OC)c1OC,–,–,–,–,–,–,–,–,0.0179,0.0218,0.0539,0.209,-0.0117,0.00967,0.0277,0.162,0.382,0.517,0.542,0.553,0.413,0.448,0.452,0.437,–,–,–,–,–,–,–,–
N#Cc1ccc(NC(=O)Nc2ccccc2Br)c2n[nH]nc12,-0.0525,0.00855,-0.101,-0.43,-0.383,-0.198,-0.264,-0.513,0.0243,0.065,0.134,0.142,0.0797,0.0995,0.138,0.218,0.534,0.601,0.605,0.619,0.463,0.528,0.544,0.542,–,–,–,–,–,–,–,–
COc1ccc(/C=C\c2cc(OC)c(OC)c(OC)c2)cc1O [Combretastatin A4],0.953,0.965,0.971,0.975,0.924,0.936,0.954,0.964,0.971,0.978,0.983,0.986,0.965,0.979,0.985,0.988,0.964,0.976,0.98,0.984,0.936,0.949,0.963,0.971,–,–,–,–,–,–,–,–
CC(NC(=O)c1ccccc1/N=C/c1c(O)ccc2ccccc12)c1ccccc1 (configuration not stated) [Sirtinol],-0.0251,0.00147,-0.0621,-0.367,-0.00236,-0.00311,-0.00892,-0.099,0.0459,0.0759,0.116,0.164,-0.00947,0.0904,0.0917,0.101,0.345,0.472,0.506,0.526,0.436,0.523,0.536,0.529,–,–,–,–,–,–,–,–
O=C(Cc1ccc(-c2ccc(OCCN3CCOCC3)cc2)cn1)NCc1ccccc1,0.0653,0.0193,-0.0159,-0.201,0.766,0.708,0.676,0.605,0.0847,0.112,0.111,0.18,0.968,0.977,0.981,0.983,–,–,–,–,–,–,–,–,–,–,–,–,–,–,–,–
COc1ccc(C2CC(c3ccccc3)=NN2c2ccc(S(N)(=O)=O)cc2)cc1 (configuration not stated),-0.0673,-0.122,-0.182,-0.683,-0.196,-0.182,-0.21,-0.396,0.0153,0.0306,0.0246,0.0751,-0.0784,0.0449,-0.00789,0.0654,0.344,0.49,0.534,0.554,0.412,0.495,0.491,0.476,–,–,–,–,–,–,–,–
CCOc1ccn(-c2ccc(F)cc2)c(=O)c1C(=O)Nc1ccc(Oc2ccnc(N)c2Cl)c(F)c1,0.0958,0.084,0.0356,-0.0223,-0.0283,0.013,-0.000157,-0.0616,0.12,0.152,0.188,0.258,0.0517,0.106,0.162,0.259,0.626,0.638,0.657,0.657,0.445,0.512,0.523,0.514,–,–,–,–,–,–,–,–
CC[C@]1(O)C[C@@H]2CN(CCc3c([nH]c4ccccc34)[C@@](C(=O)OC)(c3cc4c(cc3OC)N(C)[C@H]3[C@@](O)(C(=O)OC)[C@H](OC(C)=O)[C@]5(CC)C=CCN6CC[C@]43[C@@H]65)C2)C1 [Vinblastine],0.0866,0.101,0.0372,-0.193,0.546,0.442,0.393,0.337,0.0509,0.085,0.136,0.198,0.96,0.973,0.981,0.984,–,–,–,–,–,–,–,–,0.125,0.0844,0.0429,0.00677,0.942,0.96,0.971,0.978
Cc1ccc(-c2csc3ncnc(SCCC(=O)O)c23)cc1,-0.135,-0.215,-0.266,-0.425,-0.333,-0.33,-0.376,-0.529,-0.0558,-0.00644,0.0127,0.0699,-0.0374,0.018,0.0424,0.16,0.458,0.495,0.522,0.525,0.365,0.436,0.45,0.472,–,–,–,–,–,–,–,–
CCn1c(-c2nonc2N)nc2cnc(Oc3cccc(NC(=O)c4ccc(OCCN5CCOCC5)cc4)c3)cc21,-0.232,-0.237,-0.286,-0.351,-0.202,-0.237,-0.215,-0.241,-0.198,-0.145,-0.0619,0.0328,0.279,0.292,0.374,0.603,–,–,–,–,–,–,–,–,-0.134,-0.155,-0.145,-0.41,0.0463,0.0519,0.129,0.357
COc1c(C)cnc(Cn2cnc3c(Cl)nc(N)nc32)c1C,-0.00355,0.0266,-0.0608,-0.277,0.0172,0.0454,0.0061,-0.105,-0.00351,0.0579,0.0581,0.132,0.949,0.985,0.988,0.989,0.511,0.587,0.6,0.607,0.471,0.569,0.584,0.597,–,–,–,–,–,–,–,–
